# According to PubChem BioAssay AID1220 (Sanford-Burnham Center for Chemical Genomics, 2008):
# The campaign covered roughly 190,000 compounds. About 1,300 (0.68%) were called active. Rule as the data show it: active = inhibition above about 50%; inactive = the rest. Many of the other results were omitted from the sample, so actives are more common in it than they were.
# Target: Mannose-6-phosphate isomerase (Homo sapiens) (UniProt P34949)
# Experiment: human PMI inhibitors, high substrate, primary screen, biochemical, fluorescence intensity, high mannose 6-phosphate (AID 1220)
# Conditions: recombinant PMI enzyme, coupled fluorescence intensity; at 20 µM; hits give high values
# Chain of Mannose-6-phosphate isomerase (Homo sapiens) (P34949 whole entry, looked up): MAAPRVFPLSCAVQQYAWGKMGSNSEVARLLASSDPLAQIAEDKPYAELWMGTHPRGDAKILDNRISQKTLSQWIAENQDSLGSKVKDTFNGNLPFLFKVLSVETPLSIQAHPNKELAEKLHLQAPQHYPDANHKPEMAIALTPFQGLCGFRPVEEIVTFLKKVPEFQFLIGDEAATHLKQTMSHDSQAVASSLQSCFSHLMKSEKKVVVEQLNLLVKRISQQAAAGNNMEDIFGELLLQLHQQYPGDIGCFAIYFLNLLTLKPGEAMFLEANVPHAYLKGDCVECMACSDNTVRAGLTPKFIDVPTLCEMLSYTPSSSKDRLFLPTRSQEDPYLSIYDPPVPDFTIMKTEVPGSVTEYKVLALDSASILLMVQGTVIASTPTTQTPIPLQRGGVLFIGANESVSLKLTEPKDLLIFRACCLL
row,SMILES,inhibition
1,COc1cccc(CNC(=O)CCC2CCCN(C(=O)CCC(F)(F)F)C2)c1 (stereo not given),7.7% (inactive)
2,Cc1ccc(N=Cc2c(O)ccc3ccccc23)cc1F,51.7% (active)
3,O=c1[nH]n(-c2ccccc2)c(=O)c2ccccc12,-0.9% (inactive)
4,O=c1cc(Nc2ccc3c(c2)OCCO3)[nH]c(=O)n1-c1ccc(Cl)cc1,8% (inactive)
5,CCOC(=O)c1ccc(NC(=S)NC2CCCC2)cc1,-1.3% (inactive)
6,O=[N+]([O-])c1ccc(Oc2ccc(F)cc2Br)c2ccncc12,50% (active)
7,Cc1ccc(C)c(N2CCN(C(=S)Nc3ccc4nc(N5CCN(C)CC5)cc(C)c4c3)CC2)c1,24.4% (inactive)
8,COc1ccc(NC(=O)CSc2ccc(F)cc2)cc1S(=O)(=O)N1CCCCC1,8.6% (inactive)
9,CC(C)Cn1ccc(=O)n(CC(C)C)c1=O,12% (inactive)
10,CCOC(=O)N1CCN(C(=O)c2ccc(CN(c3ccccc3)S(C)(=O)=O)cc2)CC1,-4.3% (inactive)
11,COCCN1C(=O)c2oc3ccccc3c(=O)c2C1c1ccc(O)c(OC)c1 (stereo not given),0.7% (inactive)
12,O=C(CN1CCOCC1)Nc1ccc2c(c1)OCO2,4.7% (inactive)
13,COc1ccc(CCNC(=O)CCC(=O)Nc2nnc(C(C)C)s2)cc1OC,3.2% (inactive)
14,COc1ccc([N+](=O)[O-])cc1NC(=O)Nc1cccc(Cl)c1,-1.5% (inactive)
15,COc1ccc(NC(=S)Nc2cccc(C(C)=O)c2)cc1OC,50.5% (active)
16,CC1CCCCC1NC(=O)CCCn1c(=S)[nH]c2ccccc2c1=O (stereo not given),-12.4% (inactive)
17,CCOc1cc(NC(=S)NCC2CCCO2)c(OCC)cc1NC(=O)CC(C)C (stereo not given),15.4% (inactive)
18,CN(C)S(=O)(=O)c1cccc(NC(=S)NC2CCCCC2)c1,-2.3% (inactive)
19,CCOC(=O)c1c(C)cc(=O)oc1C,3.9% (inactive)
20,COc1ccccc1N/C=C1/Sc2cc(Cl)ccc2NC1=O,3% (inactive)
21,Brc1ccc(C2=Nc3cccc4cccc(c34)N2)o1,12.1% (inactive)
22,O=C1CC(C(=O)N(c2ccccc2)C(C(=O)NC2CCCC2)c2ccncc2)CS1 (stereo not given),0.6% (inactive)
23,CCN1C(=O)C(C)S/C1=N\S(=O)(=O)c1ccc(Cl)s1 (stereo not given),-0.5% (inactive)
24,O=[N+]([O-])c1cc(Br)c(O)c(C=Nc2ccc(N3CCOCC3)cc2)c1,40.2% (inactive)
25,COc1ccc(N2CC(O)=C(c3nc(-c4ccc(F)cc4)cs3)C2=N)cc1Cl,-5.1% (inactive)

row,SMILES,inhibition
1,O=C(Cc1c(O)c2ccccc2[nH]c1=O)NC1CCCCCC1,5.7% (inactive)
2,CC(=O)c1ccc(NC(=S)NCc2cccnc2)cc1,-2.6% (inactive)
3,O=C1Nc2ccccc2Oc2cc([N+](=O)[O-])cc(Oc3ccccc3)c21,-3.2% (inactive)
4,CCN1CCc2c(C#N)c(N3CCOCC3)nc(N3CCOCC3)c2C1,-3% (inactive)
5,CC(=O)OCCNc1cc(Sc2nc3ccccc3[nH]2)c2nonc2c1[N+](=O)[O-],26.1% (inactive)
6,Nc1ccc(N2CCCCC2)c(Cl)c1,2.9% (inactive)
7,Oc1c(Cl)cc(Cl)cc1/C=N/c1nccs1,-2.8% (inactive)
8,COc1cc2c(cc1OC)-c1cc3ccc4c(c3c[n+]1CC2)OCO4,53.6% (active)
9,CC(=O)c1cc2c(C)c(C(=O)c3ccccc3)oc2cc1O,8.2% (inactive)
10,O=C(/C=C/c1ccco1)c1ccc(O)cc1,11.9% (inactive)
11,COC(=O)COc1ccc(S(=O)(=O)NCc2cccnc2)cc1,4.3% (inactive)
12,CCOc1cc(NC(=S)NCC2CCCO2)c(OCC)cc1NC(=O)CC (stereo not given),6.9% (inactive)
13,COc1ccc(-c2cc(C(=O)Nc3cc(C)on3)no2)cc1,-3.1% (inactive)
14,CCOc1cc(CNc2ccc(O)cc2)cc(Br)c1OCc1ccccc1F,29.5% (inactive)
15,CCOC(=O)C1(Cc2ccc(Cl)cc2)CCN(CCCn2cccn2)CC1,3.5% (inactive)
16,CCOc1c(O)ccc(C2NC(=O)N(C)C(C)=C2C(=O)OC)c1[N+](=O)[O-] (stereo not given),60.2% (active)
17,COc1ccc(NC(=O)C(c2cc3c(cc2[N+](=O)[O-])OCO3)N(C)Cc2ccccc2)cc1 (stereo not given),54.8% (active)
18,O=c1c2c3c(sc2nc2n1CCCCC2)C(O)CCC3 (stereo not given),8.9% (inactive)
19,Cc1cccc(N=C2NC(=O)c3cc([N+](=O)[O-])ccc32)c1,0.2% (inactive)
20,S=C(c1ccc2c(c1)OCO2)N1CCCCCC1,3.6% (inactive)
21,O=C(Cc1ccccc1)N/N=C/c1cccs1,4.5% (inactive)
22,CCOC(=O)Nc1cc(OC)c(OC)cc1Cc1nccc2cc(OC)c(OC)cc12,-1.9% (inactive)
23,Nc1cc(Cl)nc(N/N=C/c2c(O)ccc3ccccc23)n1,13.3% (inactive)
24,O=C(CCC1CCCC1)Nc1nnc(-c2ccc3c(c2)OCO3)s1,1.1% (inactive)
25,Cc1cnc(NC(=O)CC2CCCC2)s1,-13.1% (inactive)
